The list is not random: actives were taken first. Their share in the collection is about 0.51%.
E coli growth-1 = E. coli growth inhibition; Escherichia coli growth, OD600, 23 h; active compounds read low; OD600 absorbance (no concentration beside the values); 330,000 compounds, 0.21% hits; AID 1053175;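 active means OD600 absorbance below the run mean of sample wells minus 3.6 SD, in any replicate, cut at about 0.56 in these data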
AddAB inh = less growth of phage-infected E. coli with AddAB | E. coli expressing H. pylori AddAB, absorbance growth | inhibition, % at 11.9 µM | 330,000 compounds, 0.29% hits | AID 435030; in the data active means inhibition above about 12%
E coli growth-2 = reduces bacterial viability in AddAB counter-screen | E. coli V3065 growth, OD600 absorbance, 18 h | inhibition, % at 11.9 µM | 330,000 compounds, 0.27% hits | AID 449728;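 active means inhibition above the campaign's mean inhibition across all tested compounds plus 3 SD, cut at about 9.9% in these data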;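 further: uninfected addAB+ strain grown without phage in ampicillin broth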
phage Ecoli inh = E. coli growth loss with phage present. inhibition, % at 11.9 µM. AID 651602. growth absorbance. 360,000 compounds, 0.26% hits; in the data active means inhibition above about 11%
Tat transport = E. coli Tat transport inhibition | E. coli MC4100 TorA-mCherry Tat export, fluorescence | inhibition, % at 10 µM | 340,000 compounds, 0.036% hits | AID 488895;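 active means mean replicate inhibition at least 50% and at least half of replicates individually reaching 50%; inconclusive means only one of the two criteria met; inactive means neither criterion met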;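 further: exported cargo escapes ClpAP degradation while cytoplasmic cargo is degraded and loses fluorescence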
AddAB confirm = growth loss of T4-infected E. coli expressing H. pylori AddAB, confirmed | shares compounds with AddAB inh | E. coli V3065 expressing H. pylori AddAB, T4 phage, OD; T4 phage with gene 2 nonsense mutations | inhibition, % at 11.9 µM | 880 compounds, 64% hits | AID 488942;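 active means mean inhibition above a set limit taken from the earlier primary screen, cut at about 13% in these data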;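 further: higher means less bacterial growth since AddAB block lets phage replicate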
RecBCD counter = counter-screen: growth loss of RecBCD+ E. coli with mutant T4 phage; E. coli V66 + mutant T4 phage, OD growth; shares compounds with AddAB inh; AID 488955; inhibition, % at 11.9 µM; 880 compounds, 73% hits;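 active means mean inhibition above the mean of solvent-only control wells plus 3 SD, cut at about 4% in these data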;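 further: optical density read after an 18 h incubation at 37 °C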
bact viab count = counter-screen for AddAB inhibitors: inhibitors of bacterial viability. inhibition, % at 11.9 µM. shares compounds with AddAB inh. absorbance (AddAB counterscreen). 880 compounds, 35% hits; in the data active means inhibition above about 25%
RecBCD conf = confirmation: growth loss of phage-infected RecBCD+ E. coli (RecBCD inhibitor screen); shares compounds with phage Ecoli inh; E. coli V66 + T4 2- phage, growth OD; inhibition, % at 11.9 µM; 890 compounds, 45% hits;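 active means mean inhibition over triplicates exceeding the hit threshold derived in the original primary screen, cut at about 11% in these data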
Ecoli viability = bacterial viability inhibition counter-screen for RecBCD; shares compounds with phage Ecoli inh; E. coli viability, absorbance (OD) growth; inhibition, % at 11.9 µM; 890 compounds, 29% hits; in the data active means inhibition above about 20%;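 further: E. coli strain V66 grown with compound alone and no phage infection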
AddAB phage OD = growth loss of phage-infected AddAB E. coli, RecBCD counter-screen; shares compounds with phage Ecoli inh; E. coli expressing H. pylori AddAB + T4 phage, OD growth; gene 2 mutant T4, recBCD-deleted host; inhibition, % at 11.9 µM; 890 compounds, 45% hits; AID 651984;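 active means mean inhibition above the solvent-only control wells' mean plus 3 SD, cut at about 22% in these data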;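 further: higher means less bacterial growth from phage killing when AddAB is blocked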
Of the large screens only hits and unclear results are named; the others gave an inactive call (follow-up assays come after a bar, where shown).

COc1ccccc1Nc1nc(NCc2ccco2)c2ccccc2n1	none (no result: Tat transport)
CCc1cn(C2CC(O)C(CO)O2)c(=O)[nH]c1=O (stereo not given)	AddAB inh 19.6, E coli growth-2 13.4, phage Ecoli inh 12.0 | AddAB confirm 35.4 | RecBCD counter 12.5 | bact viab count inactive | RecBCD conf 14.0 | Ecoli viability inactive | AddAB phage OD 31.0
CC(C(=O)NCc1ccc(S(C)(=O)=O)cc1)C1C[C@]1(C)C(NC(=O)OCc1ccccc1)c1ccccc1 (stereo not given in full)	none (no result: AddAB inh, E coli growth-2, phage Ecoli inh, Tat transport)
COC(CC(O)CC(O)COCc1ccccc1)OC (stereo not given)	none (no result: AddAB inh, E coli growth-2, phage Ecoli inh, Tat transport)
CCSc1nsc(NC(=O)Nc2cccc(F)c2)n1	AddAB inh 18.5, E coli growth-2 25.4, phage Ecoli inh 14.7 (no result: E coli growth-1) | AddAB confirm 13.2 | RecBCD counter 15.8 | bact viab count inactive | RecBCD conf 16.1 | Ecoli viability inactive | AddAB phage OD 22.0
COc1ccccc1NS(=O)(=O)c1ccc(NN=C/C=C/c2ccccc2[N+](=O)[O-])c([N+](=O)[O-])c1	none (no result: AddAB inh, E coli growth-2, phage Ecoli inh, Tat transport)
COc1cccc(/C=N/Nc2ncnc3scc(-c4ccccc4)c23)c1O	AddAB inh 14.6, E coli growth-2 17.0, phage Ecoli inh 11.1 (no result: E coli growth-1) | AddAB confirm inactive | RecBCD counter 11.9 | bact viab count inactive | RecBCD conf inactive | Ecoli viability inactive | AddAB phage OD inactive
Oc1ccc2ccccc2c1/C=N/Nc1nnc(-c2ncc[nH]2)c2ccccc12	AddAB inh 18.6, E coli growth-2 14.3, phage Ecoli inh 16.7 (no result: E coli growth-1) | AddAB confirm 21.6 | RecBCD counter 24.2 | bact viab count inactive | RecBCD conf 17.4 | Ecoli viability 21.8 | AddAB phage OD 27.3
N#CC(=C(O)CN1CCOCC1)c1nc2ccccc2s1	none (no result: AddAB inh, E coli growth-2, phage Ecoli inh, Tat transport)
Nc1ncc(-c2ccc([N+](=O)[O-])cc2)cn1	AddAB inh 39.0, E coli growth-2 37.9, phage Ecoli inh 37.5 (no result: E coli growth-1) | AddAB confirm 44.1 | RecBCD counter 36.8 | bact viab count 47.5 | RecBCD conf 35.2 | Ecoli viability 40.7 | AddAB phage OD 51.0
CCn1cc(C(=O)O)c(=O)c2cc(F)c(N3CCN(C(=S)Nc4ccccc4OC)CC3)cc21	E coli growth-1 0.0735, AddAB inh 97.5, E coli growth-2 99.1, phage Ecoli inh 99.7 | AddAB confirm 98.5 | RecBCD counter 99.4 | bact viab count 98.9 | RecBCD conf 101.6 | Ecoli viability 102.9 | AddAB phage OD 101.7
CS(=O)(=O)N1CCN(c2ccccc2NC(=O)c2ccc([N+](=O)[O-])o2)CC1	none
CC(=O)c1cc(F)c(N2CCN(C(=O)c3ccco3)CC2)cc1C	none
CN(C)C(=O)c1cc(C(=O)c2ccc(Cl)cc2Cl)c[nH]1	none
Cc1nnsc1C(=O)NNc1ccc(Cl)cc1	none
O=C(CSc1ccc(-c2ccccn2)nn1)c1ccccc1	AddAB inh 13.4, E coli growth-2 12.2, phage Ecoli inh 14.2 | AddAB confirm inactive | RecBCD counter 10.8 | bact viab count inactive | RecBCD conf inactive | Ecoli viability inactive | AddAB phage OD 24.4
CN(C)c1ccc(O)c2c1CC1CC3[C@@H](N(C)C)C(=O)C(C(N)=O)=C(O)[C@]3(O)C(=O)C1=C2O (stereo not given in full)	AddAB inh 99, E coli growth-2 102, phage Ecoli inh 99, Tat transport 149 (no result: E coli growth-1) | AddAB confirm 99 | RecBCD counter 98 | bact viab count 100 | RecBCD conf 93 | Ecoli viability 103 | AddAB phage OD 103
Cc1ccc(C(=O)Sc2cccccc2=O)cc1	E coli growth-1 0.145, AddAB inh 51.4, E coli growth-2 51.8, phage Ecoli inh 61.5, Tat transport 82.5 | AddAB confirm 63.9 | RecBCD counter 61.3 | bact viab count 60.8 | RecBCD conf 77.9 | Ecoli viability 81.0 | AddAB phage OD 89.0
CCCCn1nnc(NC(=O)c2ccc(-c3ccccc3[N+](=O)[O-])o2)n1	none
Cc1ccc(C)c(NC(=O)NNC(=O)c2cc3ccccc3cc2O)c1	AddAB inh 14, phage Ecoli inh 14 | AddAB confirm inactive | RecBCD counter 6.9 | bact viab count inactive | RecBCD conf inactive | Ecoli viability inactive | AddAB phage OD inactive
COc1ccccc1-c1cc(C(=O)NN=Cc2sccc2C)c2ccccc2n1	none (no result: AddAB inh, E coli growth-2, phage Ecoli inh, Tat transport)
CCCC(=O)NC(c1ccc(Cl)cc1)c1ccc2cccnc2c1O (stereo not given)	AddAB inh 18.7, E coli growth-2 28.0, phage Ecoli inh 18.4 (no result: E coli growth-1) | AddAB confirm 24.4 | RecBCD counter 22.9 | bact viab count inactive | RecBCD conf 15.5 | Ecoli viability inactive | AddAB phage OD 26.6
[N-]=[N+]=CC(=O)c1ccnc(C(=O)C=[N+]=[N-])c1	E coli growth-1 0.556, AddAB inh 30.9, E coli growth-2 37.7, phage Ecoli inh 18.4 | AddAB confirm 56.7 | RecBCD counter 22.3 | bact viab count 42.6 | RecBCD conf 20.0 | Ecoli viability 21.3 | AddAB phage OD 48.9
O=C(NN=Cc1ccco1)C1CC(=O)N(c2ccccc2)C1 (stereo not given)	none (no result: AddAB inh, E coli growth-2, phage Ecoli inh, Tat transport)
C#CCOCCOCCOCCNc1nc(N2CCN(C(=O)Cn3cc(CCCN=C(N)N)nn3)CC2)nc(N2CCN(C(=O)C(C(C)CC)n3cc(CCC(=O)O)nn3)CC2)n1 (stereo not given)	none (no result: AddAB inh, E coli growth-2, phage Ecoli inh, Tat transport)
COc1ccccc1-n1c(=O)oc2ccc(Cl)cc2c1=O	AddAB inh 12.3, phage Ecoli inh 12.2 | AddAB confirm inactive | RecBCD counter 10.4 | bact viab count inactive | RecBCD conf inactive | Ecoli viability inactive | AddAB phage OD inactive
